# Experimental data taken from PubChem BioAssay AID2314 (National Center for Advancing Translational Sciences (NCATS), 2010).
# Hit rate of the full screen: of about 300,000 compounds, about 37,000 (12%) were called active. The sample holds actives, similar compounds and a random draw of the others, so the mix is not that of the screen. Rule as the data show it: active = max response mostly above about 13% (no sharp cut-off); inactive = mostly below about 14%.
# Experiment: Cycloheximide Counterscreen for Small Molecule Inhibitors of Shiga Toxin; also: read at 38.3 µM for the half of the compounds with a filed dose; 0% is about no effect
# Settings: cell reporter, cycloheximide protein synthesis inhibition counterscreen; hits give high values
row,SMILES,max response
1,CCCCNC(=O)CCn1nc(-c2ccc(Cl)cc2)ccc1=O,-0.835% (inactive)
2,Cc1nc2cc(NC(=O)Nc3cccc(F)c3)ccc2n1C,23% (active)
3,Cc1cc(C)cc(C(=O)NC(=S)Nc2ccc3[nH]c(=O)[nH]c3c2)c1,-3.08% (inactive)
4,Cc1ccc2cccc(OCCCOc3ccccc3CO)c2n1,13.2% (active)
5,Cc1ccc(NC(=O)[C@H](Cc2ccccc2)NC(=O)C2CCNCC2)cc1,-1.28% (inactive)
6,O=C(Cn1c(-c2cncs2)nc2ccccc21)NC1CCCC1,-2.22% (inactive)
7,O=C(NCc1ccccc1)C(c1ccco1)N(C(=O)c1csnn1)c1ccccc1F (centres undefined),-6.55% (inactive)
8,O=C(Nc1cc(S(=O)(=O)N2CCOCC2)ccc1Cl)c1cc(=O)c2ccccc2o1,2.68% (inactive)
9,Cc1ccnc2nc(C(=O)Nc3nnc(-c4ccccc4)o3)nn12,23.5% (active)
10,O=C(Nc1ccccc1Cl)O/N=C(/c1ccccc1)c1ccccn1,-2.08% (inactive)
11,CC(=O)NCC(=O)N(C)C(C(=O)Nc1ccc2c(c1)OCCO2)c1ccccc1 (centres undefined),-1.79% (inactive)
12,Cc1ccccc1-n1c(SCC(=O)Nc2cccc3ccccc23)nc(O)cc1=O,-2.55% (inactive)
13,CC(NC(=O)c1cc(=O)[nH]c2ccccc12)c1ccc(F)cc1F (centres undefined),-4.29% (inactive)
14,CCn1c(SCC(=O)N/N=C/c2ccncc2)nc2ccccc21,-1.38% (inactive)
15,COc1ccccc1C(=O)NNC(=O)CCN1C(=O)/C(=C\c2ccccc2)SC1=S,-3.61% (inactive)
16,CCOC(=O)c1ccc(NC(=O)c2cc(=O)[nH]c3ccccc23)cc1,-2% (inactive)
17,COc1ccc(OC)c2[nH]c(=O)c(CCNC(=O)C(=O)c3c[nH]c4ccccc34)cc12,-1.63% (inactive)
18,c1ccc2sc(SNC3CCCCC3)nc2c1,43.3% (active)
19,Cc1cc(OCc2ccc(C(=O)Nc3ccc(C(=O)O)cc3)o2)ccc1Cl,0.897% (inactive)
20,C/C=C(/C)C(=O)O[C@@H]1c2cc3c(c4c2[C@@]2(CO4)C(=O)C(OC)=C(OC)C=C2C[C@@H](C)[C@H]1C)OCO3,-1.03% (inactive)

row,SMILES,max response
1,Cc1cc2cc3c(cc2nc1SCC(=O)Nc1c(C)cccc1C)CCC3,0.976% (inactive)
2,CCOC(=O)Cc1csc(NC(=O)CSc2ccc(Br)cc2)n1,-1.14% (inactive)
3,O=C1Cc2ccccc2Sc2ccc(Cl)cc21,7.71% (inactive)
4,COc1cccc(N2CCN(c3ccc4nnc(CCC(=O)N5CCN(C)CC5)n4n3)CC2)c1,-3.61% (inactive)
5,C/C(=N\NC(=O)CNC(=O)C(c1ccccc1)c1ccccc1)c1ccc(C)cc1,-6.41% (inactive)
6,COc1ccc(C(=O)CCC(=O)Nc2cccnc2)c(OC)c1,-5.23% (inactive)
7,Cc1ccc(NNC(=O)c2cccs2)cc1Cl,9.69% (inactive)
8,CCOc1ccc2nc(NC(=O)CSc3nc4c(c(=O)n(C)c(=O)n4C)n3CC)sc2c1,-6.89% (inactive)
9,O=S(=O)(Nc1ccc(Cl)cn1)c1cnc(Cl)c(Br)c1,-1.38% (inactive)
10,COc1ccc(CNC(=O)/C(C#N)=C/c2cccc(OC)c2OC)cc1,-1.4% (inactive)
11,COc1ccc(O)c(C(=O)c2cnc3c(c2)c(-c2ccc(F)cc2)c(C#N)c(=O)n3C)c1,11.3% (inactive)
12,O=C(O)c1ccccc1CSc1nc2ccccc2s1,34% (active)
13,Fc1cccc(Cl)c1COc1ccc(-c2nnco2)cc1,24.9% (inactive)
14,CN(C(=O)CN1C(=O)S/C(=C\c2ccccc2F)C1=O)C1CCS(=O)(=O)C1 (centres undefined),0.582% (inactive)
15,CC1=C(C(=O)OCC2CCCCC2)C(c2ccc(F)cc2)NC(=O)N1 (centres undefined),-1.88% (inactive)
16,COc1ccc(OC)c(CCNC(=O)CCn2ccc3cc(S(=O)(=O)N4CCCC4)ccc32)c1,-1.39% (inactive)
17,O=C(Nc1cccc(Cl)c1)c1cc(S(=O)(=O)N2CCCCC2)c[nH]1,1.01% (inactive)
18,Cc1cc(-c2ccc(C)c(S(=O)(=O)NCCCN(Cc3ccccc3)C(C)C)c2)on1,-2.55% (inactive)
19,Cc1ccc(Oc2ccc(N)cc2)cc1,14.2% (active)
20,CCc1ccc(NC(=O)Nc2ccncc2)cc1,28.8% (active)

row,SMILES,max response
1,CC(C)c1ccc(NC(=O)C2CCCN(S(=O)(=O)c3cccnc3)C2)cc1 (centres undefined),5.83% (inactive)
2,COc1ccc(-n2c(C)cc(C(=O)COC(=O)c3cc(OC)c(OC)cc3NC(=O)c3cccs3)c2C)cc1,-3.59% (inactive)
3,CCC(C(=O)Nc1ccc(C(C)C)cc1)c1ccccc1 (centres undefined),-1.28% (inactive)
4,CC(C)CN(CC(C)C)CC(O)CN(c1ccccc1)S(=O)(=O)c1ccccc1[N+](=O)[O-] (centres undefined),3.27% (inactive)
5,CCOC(=O)C1(Cc2ccc(Cl)cc2)CCN(C(C)CCn2cccn2)CC1 (centres undefined),-3.1% (inactive)
6,Cc1c(C(=O)N2CCN(c3ccc(F)cc3)CC2)oc2c1C(=O)CCC2,-3.49% (inactive)
7,Cc1cc(/C=N/NC(=O)CC2(C)OCCO2)c(C)n1-c1ccc(Cl)c(Cl)c1,-1.92% (inactive)
8,C=CS(=O)c1sc(Cl)c(N2CCOCC2)c1[N+](=O)[O-] (centres undefined),-4.64% (inactive)
9,CCC(C)N1C(=S)SC(C)(C)C1N(O)C(=O)NC1CCCCC1 (centres undefined),-3% (inactive)
10,O=C(C[n+]1cc(Br)cc2ccccc21)c1ccc(F)cc1,3.72% (inactive)
11,COC(=O)C1=C(C(=O)c2ccc(C)cc2)C(c2ccccc2)n2nnnc2N1 (centres undefined),2.04% (inactive)
12,Cc1ccc(S(=O)(=O)N(C)c2nc3ccccc3n3c(C(C)C)nnc23)cc1,1.55% (inactive)
13,O=C(O)CSCc1nc2ccccc2s1,27.6% (active)
14,Cc1cc(C)nc(NC(=O)C(C)N2C(=O)c3ccccc3C2=O)n1 (centres undefined),-0.537% (inactive)
15,COc1ccccc1-c1sc2ccccc2c1-c1ccc(C(C)=O)cc1,25.3% (active)
16,O=S(=O)(Nc1ccc(Oc2ncccn2)c(Cl)c1)c1ccc(F)cc1,5.26% (inactive)
17,O=C(Nc1ccc(N2CCOCC2)cc1)c1ccc(-c2ccccc2[N+](=O)[O-])o1,21.5% (inactive)
18,CC1CCC2(CC1)NC(=O)N(Cc1nnc(-c3cccs3)o1)C2=O (centres undefined),7.72% (inactive)
19,O=C(Nc1ccc(S(=O)(=O)N2CCOCC2)cc1)c1ccc2ncsc2c1,43.1% (active)
